# Measurements from the supplement of paper PMC10981050.
# Values joined by “and” are separate entries in the source; they are usually repeats but may differ in a detail not shown here. Identical values can stand only once. Counter-ions that a name gives are not always drawn.
# Tests used:
# Assay in all cases: cell viability relative to vehicle control; higher = less cytotoxic
# Conditions in all cases: 10 µM
# [1] = tested on: K562
# How it was run: (§1)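 Mutant clones made by CRISPR editing and their isogenic wild-type counterparts, from four leukaemia lines, were exposed to a single 10 µM dose of each library compound for 48 h. The supernatant was then removed and CellTiter-Glo luminescence was read. Viability was reported as percent of the on-plate vehicle control.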
# [2] = tested on: MARIMO
# How it was run: as §1
# [3] = tested on: MOLM14
# How it was run: as §1
# [4] = tested on: OCI-AML2
# How it was run: as §1
SMILES,cell viability ([1]; SRSF2 genotype: SRSF2 P95H/wt),cell viability ([1]; SRSF2 genotype: SRSF2 wt/wt) [%],cell viability ([2]; SRSF2 genotype: SRSF2 P95H/wt) [%],cell viability ([2]; SRSF2 genotype: SRSF2 wt/wt) [%],cell viability ([3]; SRSF2 genotype: SRSF2 P95H/wt) [%],cell viability ([3]; SRSF2 genotype: SRSF2 wt/wt) [%],cell viability ([4]; SRSF2 genotype: P95H/wt) [%],cell viability ([4]; SRSF2 genotype: wt/wt) [%]
"Cc1c(CN2CCN(C(=O)[C@H](C)O)CC2)sc2c(N3CCOCC3)nc(-c3cnc(N)nc3)nc12 [Apitolisib (GDC-0980, RG7422)]",43.1% and 43.8%,38.9,39.7,33.8,21.7,21.6,5.46,14.5
COc1cc(Nc2ncc3c(n2)-c2ccc(Cl)cc2C(c2c(F)cccc2OC)=NC3)ccc1C(=O)O [MLN8237 (Alisertib)],46.2% and 63.8%,60,87.3,108,30.6,17.7,43.5,44.5
O=C(O)c1ccc(Nc2ncc3c(n2)-c2ccc(Cl)cc2C(c2c(F)cccc2F)=NC3)cc1,66.5% and 78.8%,68.1,80.4,88.1,51.4,35.4,41.3,38.8
CCOC(=O)COc1ccc(/C=C2/SC(=S)NC2=O)cc1OC,90.9% and 94.4%,94.3,88.8,101,2.04,3.45,104,91.8
C[C@@H]1CN(c2c(F)c(N)c3c(=O)c(C(=O)O)cn(C4CC4)c3c2F)C[C@H](C)N1 [Sparfloxacin],103%,108,99.7,104,101,106,109,105
CC1(C)O[C@@H]2C[C@H]3[C@@H]4CCC5=CC(=O)C=C[C@]5(C)[C@@]4(F)[C@@H](O)C[C@]3(C)[C@]2(C(=O)CO)O1 [Triamcinolone Acetonide],101% and 100%,102,107,97.1,100,95.3,114,115
CC(=CCNc1ncnc2nc[nH]c12)CO [Trans-Zeatin],100% and 95.4%,104,99,108,98.3,103,104,97.4
CCOc1ccc2ccccc2c1C(=O)N[C@@H]1C(=O)N2[C@@H]1SC(C)(C)[C@@H]2C(=O)O [Nafcillin Sodium],106%,101,104,115,101,108,98,107
NCCCC[C@@H]1NC(=O)[C@@H](Cc2ccccc2)NC(=O)[C@H](CC(=O)O)NC(=O)CNC(=O)[C@H](CCCN=C(N)N)NC1=O [Cyclo (-RGDfK)],98.8% and 104%,103,98.6,103,98.5,101,108,118
CCOC(=O)c1ccc(O)c(OC)c1 [Ethyl Vanillate],97.5% and 92.9%,100,105,108,94.1,104,103,91.1
CCCOc1ccc(C(=O)OCCN(CC)CC)cc1N [Proparacaine HCl],99.7% and 99.3%,99.5,103,104,99.1,99.7,90.2,103
CCOC(=O)c1ccc(N)cc1 [Benzocaine],92% and 83.9%,94.2,84,91.7,87.9,92.4,91.4,94.6
CC[C@@]1(O)C(=O)OCc2c1cc1n(c2=O)Cc2cc3cc(O)ccc3nc2-1 [Hydroxy Camptothecine],10.4% and 26.6%,9.83,4.88,4.13,0.53,0.32,0.49,2.23
CN(CCN1CCC(OC(=O)Nc2ccccc2-c2ccccc2)CC1)C(=O)c1ccc(CN2CCC(C(N)=O)CC2)cc1 [Revefenacin],94.7% and 89.9%,92.8,82.7,90.8,87.1,92.2,83.2,83.5
COc1cc2c(=O)c3c(O)c([C@@H]4O[C@H](CO[C@@H]5OC[C@](O)(CO)[C@H]5O)[C@@H](O)[C@H](O)[C@H]4O)c(O)cc3oc2cc1O [Polygalaxanthone III],99.2% and 105%,98,100,98.8,101,98.4,105,97.3
O=C1C(Cl)=C(N2CCOCC2)C(=O)N1c1ccc(Cl)c(Cl)c1,97.9% and 96%,97.4,88.2,109,87,94,83.3,96.4
CC12CC3CC(C)(C1)CC(N)(C3)C2 [Memantine hydrochloride (Namenda)],101% and 93.1%,93.6,88.7,98.8,89.7,101,90.3,103
CN1CC[C@@H](c2c(O)cc(O)c3c(=O)cc(-c4ccccc4Cl)oc23)[C@@H]1CO,5.12% and 15.8%,7.55,7.83,3.59,2.24,0.71,1.64,13.3
NS(=O)(=O)c1ccc(NC(=O)Nc2ccc(F)cc2)cc1,99.9% and 107%,107,115,113,110,108,99.6,95
COc1cc(C(C)=O)ccc1OCCCN1CCC(c2noc3cc(F)ccc23)CC1 [Iloperidone (Fanapt)],81.7% and 86.8%,86.3,68.2,90.2,85.9,88.5,71.4,83.4
